# Target: T1, Transcription intermediary factor 1-alpha (Homo sapiens) (UniProt O15164)
# T1 sequence (whole entry): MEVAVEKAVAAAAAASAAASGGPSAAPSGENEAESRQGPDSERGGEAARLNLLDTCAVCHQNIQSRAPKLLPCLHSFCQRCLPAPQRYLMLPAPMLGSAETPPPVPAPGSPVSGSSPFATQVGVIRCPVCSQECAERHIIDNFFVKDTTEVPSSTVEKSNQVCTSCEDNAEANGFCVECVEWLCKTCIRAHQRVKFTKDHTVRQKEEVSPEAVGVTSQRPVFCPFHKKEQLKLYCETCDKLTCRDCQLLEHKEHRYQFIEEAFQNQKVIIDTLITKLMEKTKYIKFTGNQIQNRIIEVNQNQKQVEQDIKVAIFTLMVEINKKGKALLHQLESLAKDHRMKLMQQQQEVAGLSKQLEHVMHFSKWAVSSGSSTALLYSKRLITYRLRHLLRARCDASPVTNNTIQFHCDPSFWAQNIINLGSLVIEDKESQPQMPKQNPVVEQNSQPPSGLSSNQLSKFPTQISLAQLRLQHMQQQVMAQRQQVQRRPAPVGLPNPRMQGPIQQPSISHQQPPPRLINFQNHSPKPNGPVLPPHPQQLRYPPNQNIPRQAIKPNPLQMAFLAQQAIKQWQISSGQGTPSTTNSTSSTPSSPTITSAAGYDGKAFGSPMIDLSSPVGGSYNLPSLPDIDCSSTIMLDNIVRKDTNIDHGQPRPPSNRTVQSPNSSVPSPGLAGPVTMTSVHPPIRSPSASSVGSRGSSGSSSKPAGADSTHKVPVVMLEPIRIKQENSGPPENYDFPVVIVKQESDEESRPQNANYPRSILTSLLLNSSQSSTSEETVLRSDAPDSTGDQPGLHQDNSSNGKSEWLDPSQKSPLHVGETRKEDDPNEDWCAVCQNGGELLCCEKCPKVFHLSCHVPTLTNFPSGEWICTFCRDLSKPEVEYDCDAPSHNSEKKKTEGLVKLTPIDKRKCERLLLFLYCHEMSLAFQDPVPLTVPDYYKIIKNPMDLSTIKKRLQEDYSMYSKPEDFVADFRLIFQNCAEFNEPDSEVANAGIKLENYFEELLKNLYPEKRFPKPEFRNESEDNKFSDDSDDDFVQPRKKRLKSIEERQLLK
# Details: Compound concentration 10.0 uM, Protein concentration 2.0 uM
smiles,measurement,value
COc1ccccc1S(=O)(=O)Nc1ccc2c(c1)CN(C)C(=O)N2,ΔTm,0.62 °C
